# Reference: PubChem BioAssay AID686979 (National Center for Advancing Translational Sciences (NCATS), 2013)
# About 50,000 (12%) of roughly 420,000 compounds were called active. Roughly 26% stayed inconclusive and do not appear here. Calls come from the whole dose curve; as a rule, active = well fitted inhibition curve with a large enough effect; inconclusive = small, poorly fitted or top-dose-only effect; inactive = flat fitted curve, though single readings scatter. This excerpt belongs to a sample that is enriched for actives.
# Test: qHTS for Inhibitors of human tyrosyl-DNA phosphodiesterase 1 (TDP1): qHTS in cells in presence of CPT; note: nearly all actives have a fitted effect of over 55% in size
# Conditions: chicken DT40 Tdp1-/-;hTDP1 cells + 20 nM CPT, ATP luminescence, 48 h; series mostly up to 46.2 µM; activity change, negative = growth inhibition: at the top concentration
# Description: Human tyrosyl-DNA phosphodiesterase 1 (TDP1) is a novel repair gene, and we propose to use it as a new target for anticancer drug development. TDP1 is not an essential protein, but under treatment with topoisomerase I poison (camptothecin: CPT), TDP1 works as a critical factor for cell survival. To directly identify novel TDP1 inhibitors active in a cellular environment, we have knocked-out the Tdp1 gene in chicken DT40 cells (Tdp1-/-) and generated a complemented counterpart cells that contains a stable transfection of the human TDP1 gene (Tdp1-/-;hTDP1 cells). For the primary screen, Tdp1-/-;hTDP1 cells will be exposed to small molecules in the presence or absence of CPT, and their growth kinetics will be evaluated after 48 hours by measuring ATP activity. […] The hit compounds will then be evaluated in the presence or absence of CPT using Tdp1-/- cells. […] In tertiary assays, biochemical gel-based assays will be used to assess whether the hit compounds specifically target TDP1. To this end, we have screened this cell line against the MLSMR in two primary screens. In one screen we add CPT and in the other we screen in the absence of CPT; this AID represents the screen where CPT was present. NIH Chemical Genomics Center [NCGC] NIH Molecular Libraries Probe Centers Network [MLPCN] MLPCN Grant: MH095538 Assay Submitter (PI): Yves Pommier, NCI
# DT40-hTDP1 cells with 20 nM Camptothecin (add 20 microL of 1 mM CPT stock in 1 L of cell culture medium) were dispensed at 400 cells/5microL/well in tissue culture treated 1536-well white wall/solid bottom assay plates (Greiner Bio-One North America, NC, U.S.A.) using a Multidrop Combi 8 channel dispenser (Thermo Fisher, Waltham, MA, USA). 23 nL compounds and controls were transferred using the pin tool (Kalypsys, San Diego, CA, USA) to the assay plates. The assay plates were then incubated at 37 masculineC for a minimum 48 hr. Three microL of Cell Titer Glo solution was added to the plates and incubated at RT in dark for 30 min. Luminescence was read using ViewLux (Perkin Elmer) with 1 sec exposure slow speed, high gain and 2x binning.
# % is set by controls: 0 for no effect and ±100 for the full control effect; potency is the fitted concentration of half-maximal effect.
SMILES,Potency,"activity change, negative = growth inhibition"
Cc1cc(C(=O)CC#N)c(C)n1-c1c(C)n(C)n(-c2ccccc2)c1=O,–,-6.92% (inactive)
CCN(CC(=O)NCc1cccs1)S(=O)(=O)c1ccc(NC(C)=O)cc1,–,-7.88% (inactive)
O=C(O)c1ccc(CSc2nc3cccnc3n2Cc2cccc(F)c2)cc1,–,-1.39% (inactive)
C=CCn1cc(C(=O)NCc2ccc(Cl)cc2)c(=O)c2cc(S(=O)(=O)N(CC)CC)ccc21,20.6 µM (active),–
Cc1nc2ccc(N)nc2nc1C,–,1.9% (inactive)
COc1ccc(S(=O)(=O)N2CCCCCC2)cc1C(=O)N(C)Cc1cccc(OC)c1OC,–,-28.8% (inactive)
COc1ccc(C(=O)C2CCCN(C(=O)c3cnsn3)C2)c(C)c1 (stereo not drawn),–,-24.1% (inactive)
COc1ccc(NC(=O)C[C@H]2C(=O)N(CCc3ccccc3)C[C@@H]2C)cc1,–,-20.8% (inactive)
CC(C)(C)C1CCc2c(sc(NC(=O)c3ccccc3F)c2C(=O)N2CCCCC2)C1 (stereo not drawn),16.4 µM (active),–
O=C(Cc1ccccc1)NNC1CC(=O)N(c2ccc(Br)cc2)C1=O (stereo not drawn),–,1.27% (inactive)
CCN(C(=O)COC(=O)CCOc1cccc(C)c1)c1c(N)n(Cc2ccccc2)c(=O)[nH]c1=O,16.4 µM (active),–
Cc1ccc(O)c(-c2cc(C(=O)Nc3c(C)n(C)n(-c4ccccc4)c3=O)[nH]n2)c1,inactive,–
O=P(O)(O)C(O)c1ccc2ccccc2c1 (stereo not drawn),–,0.0947% (inactive)
CCOc1ccc2[nH]c3nc(SCC(=O)NC4CCCC4)nnc3c2c1,5.17 µM (active),–
COC(=O)c1c(NC(=O)c2ccccc2F)sc2c1C(C(=O)OC)CC2 (stereo not drawn),–,-29% (inactive)
O=C(CCc1ccc(O)cc1)NN=Cc1cc(Br)ccc1O,8.2 µM (active),–
Cc1nn(Cc2ccccc2)c(C)c1NS(=O)(=O)c1ccccc1,–,8.74% (inactive)
Cc1ccccc1NC(=O)Cn1c(=O)n(CC2CCCO2)c(=O)c2ccccc21 (stereo not drawn),–,-12.1% (inactive)
COc1ccc(C(=O)NC(C)c2nccs2)cc1OC1CCN(C(C)C)CC1 (stereo not drawn),–,-0.147% (inactive)
O=C(c1ccc(F)c(S(=O)(=O)N2CCOCC2)c1)N(CCc1ccccc1)Cc1ccccc1,14.6 µM (active),–
CCC(C(=O)OC)n1cnc2c(oc3ccccc32)c1=O (stereo not drawn),–,3.5% (inactive)

SMILES,Potency,"activity change, negative = growth inhibition"
Cc1ccsc1C(=O)OCC(=O)NCCc1ccccc1,–,-7.87% (inactive)
O=C(COc1ccccc1O)NC1CCCC1,–,11.9% (inactive)
CC1(C(=O)Nc2ccc3c(c2)OCCO3)CSCC(=O)N1CCOc1ccccc1 (stereo not drawn),–,-24.3% (inactive)
CCOC(=O)c1ccc2[nH]c3c(c2c1)CCCC3NC=O (stereo not drawn),–,-24.5% (inactive)
O=C(Nc1ccc2ccccc2c1)/C(=C\c1ccc2c(c1)OCO2)NC(=O)c1ccco1,–,1.81% (inactive)
COc1ccccc1C(=O)Nn1c(-c2cccs2)nc2ccccc2c1=O,18.4 µM (active),–
CN(C)C(=O)N1CCNCC1,–,-3.78% (inactive)
CC(C)(C)CC(=O)Nc1nnc(SCC(=O)NCc2cccs2)s1,–,-18.8% (inactive)
Cc1cccc(OCc2nnc(SCC(=O)N3CCN(C(=O)c4ccco4)CC3)n2C)c1C,–,-0.881% (inactive)
COc1ccccc1-c1c(C#N)c(N)nc2c1CCC2,–,12.8% (inactive)
CCn1c2ccccc2c2cc(NC(=O)CNC)ccc21,–,1.65% (inactive)
Cc1ccc(N=C2NC(=O)c3cccc([N+](=O)[O-])c32)cc1,–,-21.1% (inactive)
Cc1cccc(C)c1NC(=O)N1CC(C)OC(C)C1 (stereo not drawn),–,-2.12% (inactive)
Cc1noc(C)c1CCC(=O)N1CCCC(CO)(Cc2ccccc2)C1 (stereo not drawn),–,-17.9% (inactive)
Cc1ccc2nc(COc3cccc(NC(=O)c4cccc(Cl)c4)c3)cc(=O)n2c1,–,5.1% (inactive)
CCNc1nc(-c2cc3ccccc3o2)cs1,–,6.56% (inactive)
CN(Cc1cccnc1)C(=O)c1cc(COc2ccc3ncccc3c2)on1,4.61 µM (active),–
COC(=O)[C@]12CCCCC=C1N(Cc1ccccc1)C(=O)[C@H](CC(=O)NCc1ccc(C)o1)C2,–,-20% (inactive)
N#Cc1nc(COc2ccc(Cl)cc2)oc1N1CCCC1,–,-22% (inactive)
CCCCCc1ccc(-c2ccc(C(=O)O)cc2)nc1,–,-17.7% (inactive)
CC(C)c1ccc(NC(=O)c2cc(S(=O)(=O)N3CCc4ccccc4C3)ccc2F)cc1,inactive,–

SMILES,Potency,"activity change, negative = growth inhibition"
CC1(c2ccc(Cl)cc2)NC(=O)N(CC(=O)c2ccc3c(c2)OCO3)C1=O (stereo not drawn),–,-26.1% (inactive)
O=S1(=O)CCOC[C@H](CC2CCCCC2)N1Cc1ccc(F)cc1,2.51 µM (active),–
CCN(C(=O)COC(=O)c1cc(S(=O)(=O)N2CCc3ccccc32)ccc1OC)C1CCS(=O)(=O)C1 (stereo not drawn),–,1.42% (inactive)
Cc1ccc(N2C(=O)CC(N3CCSCC3)C2=O)c(C)c1 (stereo not drawn),–,5.52% (inactive)
Cn1c(=N)n(CC(O)c2cccs2)c2ccccc21 (stereo not drawn),–,0.351% (inactive)
CCCCN(C(=O)/C=C/c1ccco1)c1c(N)n(CC(C)C)c(=O)[nH]c1=O,–,6.51% (inactive)
CC1(C)CC(=O)C=C(c2cccc3c2Oc2ccccc2S3)C1,–,2.73% (inactive)
CC(C)COc1ccc(C(=O)NNC(=O)CCC(=O)c2cccs2)cc1,–,-2.08% (inactive)
Cc1cccc(C)c1N1CCN(S(=O)(=O)N2CCCCC2)CC1,–,-11.1% (inactive)
CC(C)CC(=O)N1CCN(Cc2cccc(Cl)c2)CC1,–,-20.1% (inactive)
O=C1NC[C@@H](c2ccccc2)OC(=O)[C@H](Cc2ccc(F)cc2)CC/C=C/C[C@H]1CC(=O)N(CCO)Cc1ccccc1,16.4 µM (active),–
CCc1cccc(CC)c1NC(=S)Nc1ccc2cn[nH]c2c1,–,-26.3% (inactive)
CN(CC(=O)NCc1ccc(Cl)cc1)S(=O)(=O)c1cccs1,–,-1.91% (inactive)
COc1ccc(/C=C/c2noc(-c3ccccc3OC(C)=O)n2)cc1,–,0.465% (inactive)
O=C(O)CC(SCC(=O)Nc1ccc(Br)cc1)C(=O)O (stereo not drawn),–,15% (inactive)
O=[N+]([O-])c1ccc(S(=O)(=O)Nc2cccc(-c3ccc(N4CCCC4)nn3)c2)cc1,–,-9.13% (inactive)
COc1ccc([C@H]2N[C@]3(CCCN(Cc4ccco4)C3=O)[C@H]3C(=O)N(C)C(=O)[C@@H]23)cc1,–,-16.7% (inactive)
CC(=O)c1ccc(NC(=O)C(C)N(C)CC(=O)Nc2ccccc2Cl)cc1 (stereo not drawn),–,-5.9% (inactive)
CCOc1ccc2nc(N(CCN(C)C)C(=O)c3ccc4ccccc4c3)sc2c1,–,-27.2% (inactive)
CC(Oc1cccc(Cl)c1)C(=O)Nc1ccc(S(=O)(=O)Nc2ncccn2)cc1 (stereo not drawn),–,-22.1% (inactive)
CCOc1cc(CNCc2ccccn2)ccc1OCC(=O)NC(C)(C)C,–,-87.9% (inactive)
